Compound activity from PubChem.
Rows were chosen to be rich in hits. Some 4.5% of all compounds tested hit in one or more screens of this group.
aSyn 5UTR inh: MLPCN primary screen, SNCA 5' untranslated region; alpha-synuclein 5'UTR reporter, inhibitor activity; inhibition, % (tested at 7.5 µM); hit rate 0.82% among 300,000; AID 1813; in the data active = inhibition above about 60%; inconclusive = no clear call, values can overlap the other calls;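 note: H4 neuroglioblastoma cells stably carrying SNCA 5'UTR luciferase fusion; 0% = DMSO wells and 100% = positive control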
697 NFkB inh: inhibitors of the PMA/ionomycin-induced NF-kB reporter in 697 B cells | 697 B-cell NF-kB luciferase reporter, 16 h | inhibition, % at 4 µM | hit rate 0.33% among 330,000; in the data active = inhibition above about 35%
Gli-Sufu block: blocks Gli-Sufu signaling in a luciferase reporter. Sufu-KO-LIGHT fibroblasts, Gli luciferase reporter luminescence. inhibition, % at 5 µM. hit rate 0.74% among 340,000. AID 588413;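 active = inhibition above about 55%, limit read from the data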;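 note: 0% = DMSO-treated cells and 100% = wells with medium but no cells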
Jurkat NFkB inh: inhibitors of the PMA/ionomycin-induced NF-kB reporter in Jurkat cells; PMA/ionomycin-induced NF-kB luciferase reporter, luminescence; inhibition, % at 4 µM; hit rate 0.53% among 330,000; AID 435003; in the data active = inhibition above about 50%
CSC inhib: blocks cancer stem cells. AID 2717. inhibition, % at 7.5 µM. cancer stem cell-like cells viability, luminescence. hit rate 1.1% among 300,000; in the data active = inhibition above about 75%; inconclusive = no clear call, values can overlap the other calls; tested in HMLE shEcad cells
Mdm2 MdmX PPI: disrupts the human Mdm2-MdmX interaction; inhibition, % at 8 µM; SaOS-2 split-luciferase Mdm2/MdmX complementation, luminescence; hit rate 3% among 330,000;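 active = inhibition of at least 50% at 8 µM in the primary screen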
Target sequence (O15151 whole entry, looked up): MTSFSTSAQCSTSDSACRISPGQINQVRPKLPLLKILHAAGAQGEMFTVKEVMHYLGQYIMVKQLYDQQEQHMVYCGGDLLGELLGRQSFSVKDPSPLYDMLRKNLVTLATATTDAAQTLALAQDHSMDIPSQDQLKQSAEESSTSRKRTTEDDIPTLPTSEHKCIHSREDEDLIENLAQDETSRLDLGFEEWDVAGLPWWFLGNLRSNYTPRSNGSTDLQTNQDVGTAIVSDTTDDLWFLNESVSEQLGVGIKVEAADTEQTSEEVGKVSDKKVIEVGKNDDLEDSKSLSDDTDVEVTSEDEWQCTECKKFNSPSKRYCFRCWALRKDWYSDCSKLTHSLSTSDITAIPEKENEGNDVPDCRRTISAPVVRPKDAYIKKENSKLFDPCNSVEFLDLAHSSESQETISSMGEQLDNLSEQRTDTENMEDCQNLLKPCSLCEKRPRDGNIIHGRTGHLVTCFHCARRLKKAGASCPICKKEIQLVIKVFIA
Target sequence (Q00987 whole entry, looked up): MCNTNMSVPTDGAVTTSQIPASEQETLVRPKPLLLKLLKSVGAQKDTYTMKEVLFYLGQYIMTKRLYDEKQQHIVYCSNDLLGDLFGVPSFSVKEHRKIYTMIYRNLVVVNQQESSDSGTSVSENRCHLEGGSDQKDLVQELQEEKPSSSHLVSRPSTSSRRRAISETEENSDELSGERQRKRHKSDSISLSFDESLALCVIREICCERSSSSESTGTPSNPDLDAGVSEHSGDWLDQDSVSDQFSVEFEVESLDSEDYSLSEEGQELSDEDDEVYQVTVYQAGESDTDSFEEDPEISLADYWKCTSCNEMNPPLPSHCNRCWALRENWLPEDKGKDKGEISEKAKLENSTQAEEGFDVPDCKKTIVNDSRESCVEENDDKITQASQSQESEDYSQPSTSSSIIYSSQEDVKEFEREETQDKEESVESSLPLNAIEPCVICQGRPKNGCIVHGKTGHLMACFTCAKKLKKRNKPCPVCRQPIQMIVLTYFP
Mdm2-MdmX conf: confirmation of human Mdm2/MdmX interaction inhibitors; AID 489028; Mdm2-MdmX binding, luminescent assay; inhibition, % at 8 µM; shares compounds with Mdm2 MdmX PPI; hit rate 55% among 10,000; in the data active = inhibition above about 40%
Full FLuc ctr: full-length luciferase inhibition in Mdm2/MdmX counter-screen; hit rate 77% among 6,200; inhibition, % at 8 µM; SaOS-2 full-length luciferase counterscreen, luminescence; shares compounds with Mdm2 MdmX PPI;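 active = mean inhibition at 8 µM reaching about 37%, which flags the compound as non-specific, limit read from the data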;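 note: p53-null SaOS-2 cells with luciferase driven by a doxycycline-inducible promoter; compound on cells about two nights before reading with doxycycline added after day one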
Numbers without * were called inactive; u = inconclusive; x = no result given.

SMILES	aSyn 5UTR inh	697 NFkB inh	Gli-Sufu block	Jurkat NFkB inh	CSC inhib	Mdm2 MdmX PPI	Mdm2-MdmX conf	Full FLuc ctr
COc1ccc([C@@H]2C=C(C(=O)O)O[C@H](OCCCCO)C2)cc1	7	16	10	15	-3	12	x	x
O=C(COc1cc2oc(=O)cc(-c3ccccc3)c2cc1Cl)NCCN1CCOCC1	3	-13	17	2	-13	2	x	x
COc1cc(/C=N/Nc2nc(C)cc(C)n2)ccc1OC(=O)c1ccco1	-10	13	-4	-5	2	1	x	x
COC(=O)c1c(-c2ccc(OC)cc2)sc2ccc(N3CCOCC3)cc12	x	-96	-46	-2	43	57*	-13	x
O=C(CN1CCOCC1)N1CCOCC1	x	x	8	x	x	x	x	x
O=C1Nc2ccccc2/C1=C/C(=O)c1cccs1	-9	-21	-4	20	83*	64*	23	x
O=C(/C=C/c1c(F)cccc1Cl)c1ccc(O)cc1	-115	1	11	20	67*	100*	97*	32
COC(=O)c1[nH]c2c(c1C)C(=O)CC(c1ccc(OC)c(OC)c1)C2 (stereo not drawn)	1	-34	2	-14	5	8	x	x
CC(C)c1nnc(NC(=O)CS(=O)(=O)Cc2ccccc2)s1	-11	10	10	8	-7	-6	x	x
COc1ccc(C(=O)c2sc3nc(-c4ccccc4)ccc3c2N)cc1	3	-40	-4	-15	41	-11	x	x
CCOc1cc(/C=C2\CN(C)C/C(=C\c3ccc(O)c(OCC)c3)C2=O)ccc1O	96*	-57	27	33	105*	100*	100*	14
COc1cccc(C(=O)c2sc(NC(C)C)nc2N)c1	1	-111	-12	6	x	76*	44*	111*
CCN(C(=O)CN1C(=O)NC2(CCCc3ccccc32)C1=O)c1ccc(F)cc1 (stereo not drawn)	x	20	-3	-16	-14	-20	x	x
O=C(Oc1ccccc1C(=O)Oc1ccccc1)c1cccnc1	-1	21	11	8	-9	52*	4	x
O=C(COc1ccccc1Cl)Nc1cc(NC(=O)COc2ccccc2Cl)cc(C(=O)O)c1	21	-24	-16	7	x	8	x	x
CC1(C)C=Cc2c(c3c(c4c(=O)c(-c5ccc(O)cc5)coc24)OC(C)(C)CC3)O1	45	-2	-14	-6	100*	75*	31	x
COc1ccc(S(=O)(=O)Nc2ccc(-n3cccc3)cc2)cc1	-8	-19	1	-9	1	4	x	x
Cc1ccc(C)c(NC(=O)Cn2nnc(C(=O)NCc3cccs3)c2N)c1	19	-21	-8	33	19	65*	12	x
N=c1c2c(ncn1CCN1CCOCC1)Oc1cc(O)ccc1C2c1ccccc1 (stereo not drawn)	0	10	4	8	-11	15	x	x
O=C(Nc1ccc(OCC(F)(F)C(F)F)c(C(F)(F)F)c1)c1ccccc1O	42	-38	26	-19	1	94*	92*	28
Cc1ccc(S(=O)(=O)Nc2ccc3c(c2)C(=O)N([C@H](C)CO)C[C@H](C)[C@@H](CN(C)Cc2ccc(-c4ccccc4)cc2)O3)cc1	x	-3	9	-6	62	77*	9	x
CCOC(=O)c1c(C)[nH]c(C(=O)OCC(=O)NCc2ccc(OC)c(OC)c2)c1C	x	10	1	4	8	3	x	x
O=c1c2cc(Cl)ccc2nc(-c2ccc(Cl)c(Cl)c2)n1O	-16	4	-4	15	120*	72*	83*	21
S=C(NCCc1ccccc1)NC1CCCCCC1	-114	-123	-94	-66	-2	-66	x	x
COc1ccccc1[C@@]1(C)ON(c2ccccc2C(F)(F)F)C1=O	x	20	2	9	58	89*	80*	32
SMILES	aSyn 5UTR inh	697 NFkB inh	Gli-Sufu block	Jurkat NFkB inh	CSC inhib	Mdm2 MdmX PPI	Mdm2-MdmX conf	Full FLuc ctr
CCn1c(=O)cc(SCC(=O)Nc2cc(OC)c(OC)c(OC)c2)c2ccccc21	22	27	0	3	8	53*	19	x
CN(C)c1ccc(NC2=C(Cl)C(=O)c3ccccc3C2=O)cc1	-116	-112	-37	-78	147*	100*	99*	2
O=C1CN(C(=O)COC(=O)c2cccc(OCc3ccccc3)c2)c2ccccc2N1	-48	-30	-22	0	11	-15	x	x
O=c1[nH]c(/C=C/c2ccc(Br)cc2)nc2c1cnn2-c1ccccc1	-10	12	x	5	x	83*	21	x
O=C(/C(N=Nc1cccc([N+](=O)[O-])c1)=C(/O)c1ccc(Br)cc1)C(F)(F)F	24	-42	x	-25	99*	96*	88*	25
Cc1ccc(C(=O)Nc2cccc(C(F)(F)F)c2)cc1NC(=O)c1c[nH]c2cc(C(F)(F)F)ccc2c1=O	x	-25	-8	-8	-4	27	x	x
CCN(CC)CCNC(=O)c1[nH]c2ccc(OCc3ccccc3)cc2c1C	8	-46	22	-9	83*	61*	39	69*
CCCOc1ccc(CNC(=O)c2ccc3c(c2)N(CC)CCS3)cc1	19	-6	-1	10	x	-8	x	x
COc1ccc(C2CN=NC23CCc2ccccc2C3=O)cc1 (stereo not drawn)	-18	-40	x	33	61	66*	53*	89*
CCOc1ccc2nc(NC3=NC(c4ccc(OC)cc4)CC(=O)N3)nc(C)c2c1 (stereo not drawn)	19	-29	6	-2	76*	98*	39	31
Cc1ccccc1NS(=O)(=O)c1ccc(OCC(=O)N2CCCCC2)cc1	2	2	7	9	-4	4	x	x
O=C(CCC1COc2ccccc2O1)Nc1ccc(Cl)cn1 (stereo not drawn)	x	-19	-10	4	61	67*	45*	84*
NC(=O)[C@@H]1CC2(CC(c3cccc(NC(=O)COc4ccc(Cl)cc4)c3)=NO2)CN1C(=O)COc1ccc(Cl)cc1 (stereo partly drawn)	43	-33	3	17	30	59*	20	x
Cc1cc(OCc2nc(-c3ccc(NC(=O)c4cccnc4)cc3)no2)ccc1Cl	-24	-13	25	-1	-9	62*	11	x
COc1ccc2c(c1[N+](=O)[O-])CCC/C2=N/OC(=O)c1cccc2ccccc12	-9	-9	0	-12	2	52*	3	x
CC(C)CCOc1ccc(CO[C@@H]2[C@H]3OC(C)(C)O[C@H]3O[C@@H]2C(O)CO)cc1 (stereo partly drawn)	17	-18	-9	-18	-4	20	x	x
CC(C)/C=C(/C(=O)c1ccc(Cl)cc1Cl)n1cncn1	-49	10	3	5	20	15	x	x
Cc1ccccc1-c1noc(-c2ccc(Cl)cc2)n1	-192	-86	-121	-106	-4	-133	x	x
